A selection: hits, their analogues and other compounds. The true share with any hit is near 7.9%.
MARV entry inh = qHTS for inhibitors of binding or entry into cells for Marburg Virus | Marburg virus pseudotyped entry inhibition, cell reporter | Potency, µM (titrated, usually from 37.8 µM), for the others: top-dose activity change, negative = inhibition, most hits filed as inhibitors | 300,000 compounds, 1.8% hits; calls by dose curve; tested in HEK293 cells; further: potency means the concentration at half of the fitted maximal effect
HCMV antiviral = qHTS Assay for inhibitors of the human cytomegalovirus (HCMV); HFF cells, HCMV-luciferase reporter, 72 h; stronger effect = lower value; activity change, negative = inhibition, % at 57.5 µM; 410,000 compounds, 4.5% hits; in the data active means activity change below about -60%; inconclusive means no clear call, values can overlap the other calls; inactive means above about -39%
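Two-dose cell screen: HFF monolayers treated with compounds and infected with luciferase-expressing HCMV at 1 PFU/cell, 72 h at 37C, then lysed for luciferase measurement.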
Lassa entry inh = qHTS for Inhibitors of binding or entry into cells for Lassa Virus | Potency, µM (titrated, usually from 37.9 µM), for inactives: top-dose activity change, negative = inhibition, hits mostly inhibitors | 300,000 compounds, 1.2% hits | AID 540256, 2011 | Lassa virus pseudotype entry inhibition, cell reporter; calls by dose curve; tested in HEK293 cells; further: potency means the concentration at half of the fitted maximal effect; nearly all actives have a fitted effect of over 50% in size
FMDV antiviral = High Throughput Screening for Foot and Mouth Disease Virus Antivirals; 410,000 compounds, 1.2% hits; Potency, µM (titrated, usually from 57.9 µM), without a hit: at the top dose activity change, negative = inhibition, usual class: inhibitors; AID 1159524, 2015; FMDV antiviral cell-based qHTS; calls by dose curve; tested in HEK293T cells; further: read-out not given here; potency means the concentration at half of the fitted maximal effect; nearly all actives have a fitted effect of over 45% in size
HCV inh = qHTS Assay for Inhibitors of Hepatitis C Virus (HCV) | Potency, µM (top dose mostly 41.8 µM), without a hit: top-dose activity change, negative = inhibition, hits mostly inhibitors | 340,000 compounds, 3.4% hits | Huh7.5.1 HCVcc-Cre infection, luciferase reporter, 44 h; active means well fitted inhibition curve with a large enough effect; inconclusive means small, poorly fitted or top-dose-only effect, or another doubt; inactive means no such curve, though single readings can be large or run the other way; further: potency means the concentration at half of the fitted maximal effect
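Luciferase read-out (15 sec integration) after a 15 min room-temperature substrate step quantifies HCVcc-Cre infection. Cells, 1,000 per well, had compound added 4 h post-plating, then virus at ~0.5 moi, and were cultured 44 h.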
Active calls of the source: *; ? = inconclusive; nt = no result shown; [ ] = another dose, or the depositor's remark. On the % scale 0 is the no-effect control and ±100 the full control effect.

SMILES	MARV entry inh	HCMV antiviral	Lassa entry inh	FMDV antiviral	HCV inh
Cc1c(N=Cc2c(O)n(CCc3ccc(F)cc3)c(=O)[nH]c2=O)c(=O)n(-c2ccccc2)n1C	?	-71*	?	nt	11%
NC(=O)c1cccc(-c2ccnc3c2CC(C(=O)NCc2ccccc2)O3)c1 (configuration not stated)	nt	?	nt	-15%	nt
COC(=O)/C(=C\C(=O)c1ccccc1)Nc1ccc(OC)cc1	3%[46.1 µM]	38	-7%	25%	12%
CCN1CCN(CCNC(=O)C2CCCN(Cc3nc(-c4cccc(Cl)c4)oc3C)C2)CC1 (configuration not stated)	-1%	?	nt	0%	10µM*
Cn1nnnc1Sc1ncnc2scc(-c3ccc(Cl)cc3)c12	nt	-98*	nt	20µM*	nt
CCOC1=C2[C@H](c3ccc(CC)cc3)N(S(=O)(=O)c3ccc(C)cc3)C[C@H]2C(C#N)(C#N)C(C#N)(C#N)C1	nt	-74*	nt	35µM*	nt
Cc1ccc(N(C(=O)c2snc(C(N)=O)c2N)C(C(=O)NCCC(C)C)c2ccco2)cc1 (configuration not stated)	nt	-63*	nt	-21%	32µM*
CCOC(=O)c1[nH]c(C)c(C(=O)Nc2ccccc2C)c1C	-3%	2	nt	25%	?
O=C(Cn1c(=O)n(Cc2ccco2)c(=O)c2sc3ccccc3c21)Nc1ccc(F)cc1F	-17%[46.1 µM]	-74*	1%[46.1 µM]	-23%	nt
Nc1c(C(=O)Nc2ccc(OC(F)(F)F)cc2)nnn1Cc1ccccc1	-5%[46.1 µM]	-3	-16%[46.1 µM]	-4%	nt
O=C(CSc1ncnc2nc[nH]c12)N1CCN(c2ccc(Cl)cc2)CC1	?	-69*	?	?	?
COc1ccccc1-c1nnc(C2CCN(C(=O)c3cccc(C)c3)CC2)o1	4%[46.1 µM]	-65*	3%[46.1 µM]	11%	nt
C=CCn1c(CSc2ccccc2[N+](=O)[O-])n[nH]c1=S	19%[46.1 µM]	66	9%	3%	7%
CC(C)CCNC(=O)/C=C/c1ccc(Br)cc1	?	?	1.6µM*	20%	-2%
COc1ccc(OC[C@@H]2CC3[C@@H](c4ccc(Br)cc4)[C@H](C)CC[C@H]3C(=O)O2)cc1 (some centres not stated)	-5%[14.2 µM]	nt	nt	nt	nt
CN1C(=O)/C(=C/c2ccccc2Cl)Sc2ccc(C(=O)N3CCCC3)cc21	nt	?	nt	-28%	?
O=[N+]([O-])c1ccc(-c2nc(-c3cccs3)c(-c3cccs3)[nH]2)cc1	?	-18	?	25µM*	?
CCc1ccc(N(C(=O)c2snc(C(N)=O)c2N)C(C(=O)NC2CCCC2)c2ccco2)cc1 (configuration not stated)	7.9µM*	?	?	5%	?
O=C(Nc1ccc2nc(-c3cccnc3)[nH]c2c1)c1ccco1	-17%	-67*	-5%	-14%	-19%
CC(=O)C1=C(C)N(Cc2ccccc2)C(=O)NC1c1ccc(Br)cc1 (configuration not stated)	-4%[14.2 µM]	nt	16%[14.3 µM]	nt	nt
O=C(CSc1nnc(-c2ccc(F)cc2)c2ccccc12)Nc1cccc(Cl)c1	?	-3	-4%	-26%	?
COc1cc2c(cc1OC)CN(C(=O)CSc1nc3[nH]ncc3c(=O)n1-c1ccccc1)CC2	-4%	nt	nt	-20%	11µM*
CCCc1nn2c(=O)cc(COC(=O)c3ccc(NC(=O)COc4ccccc4)cc3)nc2s1	nt	-1	19%[46.1 µM]	-6%	nt
CCc1cccc(NC(=O)CCNS(=O)(=O)c2cc(Br)cnc2N)c1	nt	-77*	nt	28%	-1%
COc1ccc(NC(=O)c2cc(-c3ccccn3)nc3ccccc23)cc1S(=O)(=O)N(C)C	16µM*	-11	?	?	?
SMILES	MARV entry inh	HCMV antiviral	Lassa entry inh	FMDV antiviral	HCV inh
CCOc1ccccc1N1CC(C(=O)Nc2cc(S(=O)(=O)N3CCOCC3)ccc2OC(C)C)CC1=O (configuration not stated)	nt	16	nt	-12%	2%
Cc1ccc(C)c(N2CCN(C(=O)CN3C(=O)COc4ccc(S(=O)(=O)N5CCCC5)cc43)CC2)c1	-8%[46.1 µM]	-8	17%[46.1 µM]	-27%	nt
COc1ccc(N2C3=C(CC4=C2CC(C)(C)CC4=O)C(=O)CC(C)(C)C3)cc1	?	-99*	-31%	nt	?
CCc1ccccc1NC(=O)[C@@H](c1ccccc1)N1Cc2ccccc2C1=O	?	-17	-20%[46.1 µM]	4%	nt
CCN(c1ccccc1)c1cc2ccccc2c(=O)[nH]1	-2%[46.1 µM]	-64*	2%	2%	-18%
O=C(NCc1ccccc1)c1ccc(CSc2nc3cccnc3n2Cc2ccccc2)cc1	nt	-23	-21%[46.1 µM]	-22%	nt
O=C(NCCS(=O)(=O)N1CCN(c2cccc(Cl)c2)CC1)C(c1ccccc1)c1ccccc1	nt	11	?	-8%	nt
Cc1ccc(C)n1-c1nnc(N2CCCC(C(=O)NCc3ccc(Cl)cc3)C2)s1 (configuration not stated)	11%[46.1 µM]	-1	0%[46.1 µM]	-30%	nt
Cc1cc2nc(-c3ccc(SCc4ccccc4C#N)nc3)[nH]c2cc1C	?	5	?	nt	?
CC1CCN(C(=O)c2scc3c2OCCO3)CC1	26%	-63*	0%	2%	1%
Cc1c(C(=O)Nc2ccc(F)cc2)oc2ccc(S(=O)(=O)N3CCCCCC3)cc12	nt	-31	-7%[46.1 µM]	28µM*	nt
Oc1cc(O)cc(/C=C/c2ccc(O)c(O)c2)c1	?	117	4.1µM*	?	0.56µM*
CCC(CO)Oc1cc(NCc2cccc(C)c2)c2ncn(C(C)C)c2c1 (configuration not stated)	nt	-76*	nt	-12%	?
CC1CCN(CCCNC(=O)c2cc3c(Cl)nc4ccccc4c3s2)CC1	nt	-91*	nt	-23%	13µM*
COc1ccccc1-c1noc(-c2ccccc2C(=O)Nc2ccccc2)n1	-5%	9	12%	-15%	?
COc1cc(OC)c(NC(=O)/C=C/C(=O)O)cc1Cl	-3%[46.1 µM]	18	-1%	-6%	5%
O=C1c2cccc3cccc(c23)C(=O)N1CC1CCN(CC(O)COc2ccc3ccccc3c2)CC1 (configuration not stated)	-1%	-19	nt	?	7.9µM*
O=C(NC1CC1)c1cc2c(s1)-c1ccccc1OC2	nt	?	nt	-5%	11µM*
CCOc1cc(/C=N/Nc2cc(C)nc(-n3nc(C)cc3C)n2)ccc1O	nt	-78*	nt	?	?
CC(C)n1cc(CN2CCC(C(=O)Nc3cccc(-c4cscn4)c3)CC2)cn1	nt	-8	nt	-24%	?
CC[C@]12c3[nH]c4ccccc4c3CCN1C(=O)C(CC(=O)NCC13CC4CC(CC(C4)C1)C3)C[C@@H]2C(=O)N1CCN(C(=O)c2ccco2)CC1 (some centres not stated)	nt	-23	nt	?	11µM*
COC(=O)N/N=C/c1cc(C)n(-c2ccccc2)c1C	-1%	35	2%	55%	-1%
Cc1ccc(C2=Nc3ccccc3N(CC(=O)NCc3ccc(F)cc3)C(=O)C2)cc1C	nt	1	1%[46.1 µM]	12%	nt
O=c1cc(-c2ccco2)oc2c1ccc1ccccc12	9%	-3	?	-15%	?
CCOc1ccc(N(C(=O)c2snc(C(N)=O)c2N)C(C(=O)NCC2CCCO2)c2ccc(C)o2)cc1 (configuration not stated)	-6%[46.1 µM]	4	nt	0%	4%
CCCCCCC[C@@H](C/C=C/CCC(=O)O)OC	nt	1	nt	-11%	-3%
CCn1c(SCC(=O)N/N=C/c2ccc(C)s2)nc2ccccc21	2.6µM*	3	-19%	8%	?
CC(C)n1cc(NC(=O)COc2ccccc2Cl)cn1	11%[46.1 µM]	-61*	3%[46.1 µM]	23%	6%
O=C1/C(=C/c2cccnc2)SC(=S)N1C1CCS(=O)(=O)C1 (configuration not stated)	?	?	?	14µM*	1%
